Source: the supplement of paper PMC11732987, “Enantioselective OTUD7B fragment discovery through chemoproteomics screening and high-throughput optimisation” (Communications Chemistry, 2025)

How the values were obtained:
Assay in all cases: log2 ratio of Biotin-Ahx-Ub-VS probe labelling (fragment/DMSO); higher = less target engagement (more negative = stronger competition), active = hit call of the paper (q ≤ 0.05, log2 ratio ≤ -1)
Settings in all cases: compound concentration: 200 uM; treatment time: 3 h
USP34 = USP34 (UniProt Q70CQ2)
Outline: (§1)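 HEK293T lysate (495 µg per sample, in Tris/CHAPS/IGEPAL buffer with protease inhibitors) was exposed in triplicate for 3 h to fragment at 200 µM or to vehicle, then to Biotin-Ahx-Ub-VS at 0.5 µM final for 1 h. Labelled DUBs were enriched on NeutrAvidin, digested with LysC and trypsin, and analysed by diaPASEF LC-MS/MS. Spectronaut label-free quantities were normalised to the global median, and values are average log2 ratios of fragment over vehicle from an unpaired t-test. Only proteins with ≥2 unique peptides were used.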

USP36 = target: T1, USP36 (UniProt Q9P275)
T1 sequence (whole entry): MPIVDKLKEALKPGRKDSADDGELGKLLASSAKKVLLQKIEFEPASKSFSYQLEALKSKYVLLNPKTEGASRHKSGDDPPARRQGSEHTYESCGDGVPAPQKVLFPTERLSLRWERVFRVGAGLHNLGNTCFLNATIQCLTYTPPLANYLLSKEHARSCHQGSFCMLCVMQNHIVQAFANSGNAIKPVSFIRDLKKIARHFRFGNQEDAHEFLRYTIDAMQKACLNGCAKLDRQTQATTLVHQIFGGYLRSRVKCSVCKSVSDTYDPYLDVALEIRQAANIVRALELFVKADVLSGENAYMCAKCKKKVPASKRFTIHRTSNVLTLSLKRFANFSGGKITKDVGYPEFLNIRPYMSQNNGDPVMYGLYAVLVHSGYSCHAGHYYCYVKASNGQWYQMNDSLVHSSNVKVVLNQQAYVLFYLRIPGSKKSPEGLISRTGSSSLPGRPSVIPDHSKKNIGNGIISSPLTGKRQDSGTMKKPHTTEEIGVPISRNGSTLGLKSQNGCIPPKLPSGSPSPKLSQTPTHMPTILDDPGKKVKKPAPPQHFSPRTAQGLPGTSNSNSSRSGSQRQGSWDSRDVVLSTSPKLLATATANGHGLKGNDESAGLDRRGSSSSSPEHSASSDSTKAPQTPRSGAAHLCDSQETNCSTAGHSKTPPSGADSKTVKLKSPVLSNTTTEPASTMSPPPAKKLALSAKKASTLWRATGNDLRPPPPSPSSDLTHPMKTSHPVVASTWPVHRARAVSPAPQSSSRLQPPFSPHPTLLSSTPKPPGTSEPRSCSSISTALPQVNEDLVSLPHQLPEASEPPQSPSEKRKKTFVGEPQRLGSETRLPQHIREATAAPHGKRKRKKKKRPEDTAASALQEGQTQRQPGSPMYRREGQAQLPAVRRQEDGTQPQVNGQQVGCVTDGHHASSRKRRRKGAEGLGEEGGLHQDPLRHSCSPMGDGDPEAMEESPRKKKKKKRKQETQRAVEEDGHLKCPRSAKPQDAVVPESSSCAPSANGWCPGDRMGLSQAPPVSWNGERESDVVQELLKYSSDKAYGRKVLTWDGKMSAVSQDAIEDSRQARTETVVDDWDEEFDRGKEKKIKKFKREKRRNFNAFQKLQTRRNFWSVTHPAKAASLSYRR
Outline: as §1

USP38 = target: T2, USP38 (UniProt Q8NB14)
T2 sequence (whole entry): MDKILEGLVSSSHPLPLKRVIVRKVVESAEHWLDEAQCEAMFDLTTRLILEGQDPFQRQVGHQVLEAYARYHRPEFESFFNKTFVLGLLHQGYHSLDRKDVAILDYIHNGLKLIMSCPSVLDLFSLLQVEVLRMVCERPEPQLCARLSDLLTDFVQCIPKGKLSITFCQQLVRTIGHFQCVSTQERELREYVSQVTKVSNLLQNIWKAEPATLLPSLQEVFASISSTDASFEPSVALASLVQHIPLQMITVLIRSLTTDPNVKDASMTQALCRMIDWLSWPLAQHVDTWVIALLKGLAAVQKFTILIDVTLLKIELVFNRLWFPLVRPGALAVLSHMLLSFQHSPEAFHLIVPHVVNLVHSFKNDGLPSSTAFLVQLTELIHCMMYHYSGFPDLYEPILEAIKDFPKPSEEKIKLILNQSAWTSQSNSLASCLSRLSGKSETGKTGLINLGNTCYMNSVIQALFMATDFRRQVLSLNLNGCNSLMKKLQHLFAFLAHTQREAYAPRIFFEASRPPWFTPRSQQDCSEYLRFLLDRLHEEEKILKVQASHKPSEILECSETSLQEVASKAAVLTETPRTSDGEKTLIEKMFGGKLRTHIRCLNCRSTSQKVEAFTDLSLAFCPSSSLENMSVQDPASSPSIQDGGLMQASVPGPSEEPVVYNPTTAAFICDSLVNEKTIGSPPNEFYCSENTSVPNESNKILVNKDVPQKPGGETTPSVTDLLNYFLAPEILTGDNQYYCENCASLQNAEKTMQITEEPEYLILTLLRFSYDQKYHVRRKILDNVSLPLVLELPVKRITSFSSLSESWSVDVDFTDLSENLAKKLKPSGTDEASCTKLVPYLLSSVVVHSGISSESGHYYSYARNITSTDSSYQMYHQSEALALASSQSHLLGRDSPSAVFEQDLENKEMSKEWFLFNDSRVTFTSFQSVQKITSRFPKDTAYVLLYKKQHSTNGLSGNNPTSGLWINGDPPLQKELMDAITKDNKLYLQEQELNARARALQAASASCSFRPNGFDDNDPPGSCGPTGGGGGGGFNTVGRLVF
Outline: as §1

USP39 = target: T3, USP39 (UniProt Q53GS9)
T3 sequence (whole entry): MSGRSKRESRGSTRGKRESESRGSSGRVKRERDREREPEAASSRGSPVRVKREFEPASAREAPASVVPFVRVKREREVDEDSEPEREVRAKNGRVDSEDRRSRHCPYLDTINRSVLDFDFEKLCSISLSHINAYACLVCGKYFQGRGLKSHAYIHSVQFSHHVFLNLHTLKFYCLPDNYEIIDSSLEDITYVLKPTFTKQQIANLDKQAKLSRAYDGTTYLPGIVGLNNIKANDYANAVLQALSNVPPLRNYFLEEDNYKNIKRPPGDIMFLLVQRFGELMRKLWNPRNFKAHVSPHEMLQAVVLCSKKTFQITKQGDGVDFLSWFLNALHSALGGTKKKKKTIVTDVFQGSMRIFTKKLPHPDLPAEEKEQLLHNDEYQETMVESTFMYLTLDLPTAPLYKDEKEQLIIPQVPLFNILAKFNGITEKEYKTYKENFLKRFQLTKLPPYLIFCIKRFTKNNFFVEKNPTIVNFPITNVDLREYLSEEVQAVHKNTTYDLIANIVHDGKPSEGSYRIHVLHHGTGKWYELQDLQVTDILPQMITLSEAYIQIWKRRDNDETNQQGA
Outline: as §1

USP4 = target: T4, USP4 (UniProt Q13107)
T4 sequence (whole entry): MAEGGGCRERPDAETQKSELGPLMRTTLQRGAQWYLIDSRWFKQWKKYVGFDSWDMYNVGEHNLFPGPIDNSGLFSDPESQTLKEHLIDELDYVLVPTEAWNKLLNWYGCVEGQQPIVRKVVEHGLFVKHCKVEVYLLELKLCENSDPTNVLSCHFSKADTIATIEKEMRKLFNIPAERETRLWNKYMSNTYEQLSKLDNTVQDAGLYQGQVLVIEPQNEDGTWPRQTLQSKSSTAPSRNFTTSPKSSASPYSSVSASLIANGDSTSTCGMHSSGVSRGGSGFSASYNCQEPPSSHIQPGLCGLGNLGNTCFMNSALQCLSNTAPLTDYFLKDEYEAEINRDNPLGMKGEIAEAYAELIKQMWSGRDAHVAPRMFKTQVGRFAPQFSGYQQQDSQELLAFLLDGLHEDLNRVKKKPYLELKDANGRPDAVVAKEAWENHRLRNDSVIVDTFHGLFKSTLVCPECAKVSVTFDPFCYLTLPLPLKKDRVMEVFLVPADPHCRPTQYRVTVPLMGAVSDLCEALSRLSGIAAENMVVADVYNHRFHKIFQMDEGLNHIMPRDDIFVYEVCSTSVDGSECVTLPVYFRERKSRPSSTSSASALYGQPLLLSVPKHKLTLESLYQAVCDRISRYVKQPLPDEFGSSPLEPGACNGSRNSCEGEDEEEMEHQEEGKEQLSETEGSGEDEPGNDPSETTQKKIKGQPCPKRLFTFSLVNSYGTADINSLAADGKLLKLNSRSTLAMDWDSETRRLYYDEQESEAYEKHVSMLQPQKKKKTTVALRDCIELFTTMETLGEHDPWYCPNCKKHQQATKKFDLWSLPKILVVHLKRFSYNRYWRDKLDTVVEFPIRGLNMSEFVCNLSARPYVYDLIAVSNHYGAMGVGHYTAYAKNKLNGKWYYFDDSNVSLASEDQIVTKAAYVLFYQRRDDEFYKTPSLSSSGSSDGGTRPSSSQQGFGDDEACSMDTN
Outline: as §1

Measured: log2 ratio of Biotin-Ahx-Ub-VS probe labelling

USP34, sequence (Q70CQ2 whole entry, the tested form may be a part): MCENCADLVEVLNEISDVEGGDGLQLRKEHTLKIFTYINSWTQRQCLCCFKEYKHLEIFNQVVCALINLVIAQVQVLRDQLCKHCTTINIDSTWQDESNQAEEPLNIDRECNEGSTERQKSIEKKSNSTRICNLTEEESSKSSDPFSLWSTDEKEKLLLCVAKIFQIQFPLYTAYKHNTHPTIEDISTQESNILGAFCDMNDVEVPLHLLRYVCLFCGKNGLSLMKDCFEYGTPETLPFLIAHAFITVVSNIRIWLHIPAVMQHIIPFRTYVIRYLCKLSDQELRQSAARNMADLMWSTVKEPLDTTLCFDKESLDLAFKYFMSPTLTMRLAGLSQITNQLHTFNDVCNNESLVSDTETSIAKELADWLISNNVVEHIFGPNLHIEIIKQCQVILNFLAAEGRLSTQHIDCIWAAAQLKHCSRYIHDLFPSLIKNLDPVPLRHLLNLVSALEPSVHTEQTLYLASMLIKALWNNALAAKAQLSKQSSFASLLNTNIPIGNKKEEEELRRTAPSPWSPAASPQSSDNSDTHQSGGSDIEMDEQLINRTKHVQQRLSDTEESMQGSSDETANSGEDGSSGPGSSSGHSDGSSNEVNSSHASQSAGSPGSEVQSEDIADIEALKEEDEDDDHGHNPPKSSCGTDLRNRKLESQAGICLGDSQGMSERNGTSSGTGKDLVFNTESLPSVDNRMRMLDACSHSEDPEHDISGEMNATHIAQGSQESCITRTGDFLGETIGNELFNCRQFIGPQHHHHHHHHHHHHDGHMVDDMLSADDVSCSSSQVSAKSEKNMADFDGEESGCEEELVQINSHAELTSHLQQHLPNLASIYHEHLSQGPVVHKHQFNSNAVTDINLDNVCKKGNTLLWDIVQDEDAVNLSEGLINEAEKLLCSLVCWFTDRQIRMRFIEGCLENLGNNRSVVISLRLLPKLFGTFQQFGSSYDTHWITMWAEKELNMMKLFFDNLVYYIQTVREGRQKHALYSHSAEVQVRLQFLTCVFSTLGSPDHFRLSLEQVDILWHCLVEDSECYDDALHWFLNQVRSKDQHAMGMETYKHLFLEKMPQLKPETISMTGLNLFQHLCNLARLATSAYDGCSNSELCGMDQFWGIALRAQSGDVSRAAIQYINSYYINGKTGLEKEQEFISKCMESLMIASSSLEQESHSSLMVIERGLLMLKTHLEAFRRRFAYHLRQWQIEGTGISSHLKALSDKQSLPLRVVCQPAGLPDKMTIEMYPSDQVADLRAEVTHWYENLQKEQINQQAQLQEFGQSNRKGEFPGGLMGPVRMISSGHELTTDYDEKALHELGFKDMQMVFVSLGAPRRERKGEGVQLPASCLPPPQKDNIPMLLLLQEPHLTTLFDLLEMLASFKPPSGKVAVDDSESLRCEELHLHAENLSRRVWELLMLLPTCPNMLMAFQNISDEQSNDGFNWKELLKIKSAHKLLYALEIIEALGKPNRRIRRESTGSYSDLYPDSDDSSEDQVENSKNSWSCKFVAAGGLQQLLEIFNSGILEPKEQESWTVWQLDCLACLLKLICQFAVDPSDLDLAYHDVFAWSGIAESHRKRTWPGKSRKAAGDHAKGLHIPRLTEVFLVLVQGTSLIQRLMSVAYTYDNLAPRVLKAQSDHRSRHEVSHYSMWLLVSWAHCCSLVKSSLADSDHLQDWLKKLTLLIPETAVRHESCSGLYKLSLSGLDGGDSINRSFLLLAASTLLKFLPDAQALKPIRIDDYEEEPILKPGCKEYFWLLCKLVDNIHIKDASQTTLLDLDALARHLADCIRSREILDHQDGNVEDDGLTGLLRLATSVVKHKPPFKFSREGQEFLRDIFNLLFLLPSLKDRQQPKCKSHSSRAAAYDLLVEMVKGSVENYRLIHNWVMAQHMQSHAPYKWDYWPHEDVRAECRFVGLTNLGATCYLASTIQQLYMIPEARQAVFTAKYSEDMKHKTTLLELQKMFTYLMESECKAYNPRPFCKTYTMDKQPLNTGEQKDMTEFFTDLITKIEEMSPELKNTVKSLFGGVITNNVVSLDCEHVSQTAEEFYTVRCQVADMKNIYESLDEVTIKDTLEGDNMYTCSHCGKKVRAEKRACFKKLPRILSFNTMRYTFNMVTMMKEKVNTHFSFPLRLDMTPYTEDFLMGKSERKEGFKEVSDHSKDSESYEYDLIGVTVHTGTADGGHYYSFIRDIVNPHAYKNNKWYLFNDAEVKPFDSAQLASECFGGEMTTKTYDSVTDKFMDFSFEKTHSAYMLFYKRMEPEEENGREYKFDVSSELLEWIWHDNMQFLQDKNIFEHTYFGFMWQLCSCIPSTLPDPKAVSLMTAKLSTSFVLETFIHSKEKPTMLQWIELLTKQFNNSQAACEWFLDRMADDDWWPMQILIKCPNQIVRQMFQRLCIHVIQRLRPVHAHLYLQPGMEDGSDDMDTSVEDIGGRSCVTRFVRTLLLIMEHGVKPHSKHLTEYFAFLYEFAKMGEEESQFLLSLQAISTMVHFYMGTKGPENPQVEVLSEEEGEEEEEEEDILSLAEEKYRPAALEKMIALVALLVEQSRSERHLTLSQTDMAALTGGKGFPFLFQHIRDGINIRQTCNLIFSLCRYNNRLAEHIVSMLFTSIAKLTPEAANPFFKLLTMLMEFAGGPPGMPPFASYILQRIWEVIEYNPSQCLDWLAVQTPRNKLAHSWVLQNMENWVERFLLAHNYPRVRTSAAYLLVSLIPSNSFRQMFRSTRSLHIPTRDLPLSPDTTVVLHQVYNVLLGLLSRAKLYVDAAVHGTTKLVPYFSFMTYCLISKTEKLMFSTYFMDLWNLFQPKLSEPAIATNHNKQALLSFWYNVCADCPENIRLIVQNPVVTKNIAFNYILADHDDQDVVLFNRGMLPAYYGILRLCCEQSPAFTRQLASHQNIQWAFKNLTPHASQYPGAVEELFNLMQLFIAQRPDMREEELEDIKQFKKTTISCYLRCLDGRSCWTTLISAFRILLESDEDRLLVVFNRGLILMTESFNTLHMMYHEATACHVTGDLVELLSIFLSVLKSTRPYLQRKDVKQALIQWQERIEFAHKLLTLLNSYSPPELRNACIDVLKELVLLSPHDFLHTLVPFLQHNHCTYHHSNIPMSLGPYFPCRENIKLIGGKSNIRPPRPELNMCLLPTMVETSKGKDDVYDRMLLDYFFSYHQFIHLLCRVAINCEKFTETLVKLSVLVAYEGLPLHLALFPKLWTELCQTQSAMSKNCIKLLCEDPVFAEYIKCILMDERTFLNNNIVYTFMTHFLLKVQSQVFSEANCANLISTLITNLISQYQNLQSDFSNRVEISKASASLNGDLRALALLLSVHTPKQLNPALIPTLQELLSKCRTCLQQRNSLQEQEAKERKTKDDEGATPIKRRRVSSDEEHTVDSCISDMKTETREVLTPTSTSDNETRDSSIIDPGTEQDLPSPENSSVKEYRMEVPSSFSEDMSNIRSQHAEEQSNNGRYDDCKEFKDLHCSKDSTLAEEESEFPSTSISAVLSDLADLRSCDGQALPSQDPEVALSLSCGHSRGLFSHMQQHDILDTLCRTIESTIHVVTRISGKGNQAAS

Cc1ccc(CNC(=O)CCl)nc1C.Cl
inactive: USP34 -0.103 | USP36 0.158 | USP38 0.0543 | USP39 0.0861 | USP4 0.0382
